Source: PubChem BioAssay
The list is not random: actives were taken first. Their share in the collection is about 10%.
HP1b binding inh: HTS for Inhibitors of HP1-beta Chromodomain Interactions with Methylated Histone Tails | Potency, µM (series often up to 114 µM), inactives show top-dose activity change, negative = inhibition, actives largely listed as inhibitors | 0.56% of 390,000 active | AlphaScreen HP1-beta / biotin-H3K9me3 peptide binding; further: nearly all actives have a fitted effect of over 70% in size
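Compound inhibition of the preformed complex between 50 nM HP1-beta and 50 nM biotinylated H3K9me3 peptide was read by AlphaScreen. Buffer was PBS pH 7.4 with 0.01% Tween-20. Incubations ran 30 min at room temperature, with 10 ug/mL donor/acceptor beads.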
G9a block: qHTS Assay for Inhibitors of Histone Lysine Methyltransferase G9a; 8.8% of 350,000 active; AID 504332, 2011; Histone-lysine N-methyltransferase EHMT2 (Homo sapiens), Q96KQ7; Potency, µM (doses to about 102 µM), inactives show at the top dose activity, negative = inhibition, most hits filed as inhibitors; G9a H3K9 monomethylation, AlphaScreen, 2 h; further: on the % scale 0 is the no-effect control and ±100 the full control effect; nearly all actives have a fitted effect of over 75% in size
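Readings reflect AlphaScreen signal from monomethyl-H3K9 antibody detection. HMT at 20 nM; substrate b-H3K9 500 nM; cofactor SAM 20 uM; 2 h RT reaction; compounds tested as titrations in qHTS with 15 min preincubation.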
GLS inhibitor: qHTS for Inhibitors of Glutaminase (GLS); Glutaminase kidney isoform, mitochondrial (Homo sapiens), O94925; GLS enzymatic activity, qHTS titration; Potency, µM (doses to about 45.5 µM), for inactives: at the highest dose activity change, negative = inhibition, actives largely listed as inhibitors; 0.21% of 410,000 active; AID 624170, 2012; further: on the % scale 0 is the no-effect control and ±100 the full control effect
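hKGA; 45 mM KH2PO4 pH 8.2 + 0.02% Tween-20; cpd via pin tool; 1 mM Gln soln; GluOx/HRP/Amplex Red; RT 30 min; fluor. t0 & final.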
JMJD2A Tudor: qHTS Assay for Inhibitors of JMJD2A-Tudor Domain; AlphaScreen JMJD2A-Tudor / H3K4me3 peptide binding; 4.4% of 390,000 active; Potency, µM (titrated, usually from 114 µM), for the others: top-dose activity change, negative = inhibition, usual class: inhibitors; further: on the % scale 0 is the no-effect control and ±100 the full control effect; nearly all actives have a fitted effect of over 50% in size
BAZ2B inh: qHTS Assay for Inhibitors of BAZ2B. Bromodomain adjacent to zinc finger domain protein 2B (Homo sapiens), Q9UIF8. 4.4% of 360,000 active. Potency, µM (titrated, usually from 114 µM), for the others: top-dose activity change, negative = inhibition, hits mostly inhibitors. AID 504333, 2011. AlphaScreen BAZ2B-H3K14Ac peptide displacement; further: on the % scale 0 is the no-effect control and ±100 the full control effect; nearly all actives have a fitted effect of over 60% in size
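BAZ2B (50 nM) with biotin-H3(5-23)K14Ac peptide (50 nM) in PBS pH 7.4, 0.01% Tween-20, preformed 30 min, then compound 30 min at room temperature; top concentration 110uM. AlphaScreen streptavidin donor/nickel chelate acceptor beads (10 ug/mL final), 20 min dark, signal read.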
An asterisk follows results filed as active; [ ] = dose if it differs, or a comment. The call rests on the fitted dose curve; in most records, active means well fitted curve in the direction sought with a large enough effect; inconclusive means small, poorly fitted or top-dose-only effect, or another doubt; inactive means no such curve, though single readings can be large; an effect the other way counts as inactive or inconclusive. Potency means the concentration at half of the fitted maximal effect.

What do the screens show for `O=C(NCCO)Nc1ccc2nsnc2c1`?
HP1b binding inh: 27%; G9a block: -1%; GLS inhibitor: -1%; JMJD2A Tudor: -3%; BAZ2B inh: -3%

What do the screens show for `CCc1cccc(C)c1NC(=O)C1CCN(S(=O)(=O)Cc2ccccc2)CC1`?
HP1b binding inh: 1%; G9a block: -43%[59 µM]; GLS inhibitor: -1%; JMJD2A Tudor: -20%; BAZ2B inh: -13%

How did O=C1C2C3CCCC3=C3CCCC3C2C(=O)N1c1ccccc1Cl (centres undefined) do in these assays?
HP1b binding inh: 34%; JMJD2A Tudor: -17%

Results for CCOC(=O)c1c(-c2ccc(C)cc2)csc1NC(=O)c1cc(=O)c2cc(C)ccc2o1 ?
HP1b binding inh: inconclusive; G9a block: inconclusive; GLS inhibitor: -11%; JMJD2A Tudor: 56µM*; BAZ2B inh: inconclusive

Results for O=C(Nc1nnc([C@@H]2C[C@H](O)[C@@H](CO)O2)s1)c1cccc(C(F)(F)F)c1 ?
GLS inhibitor: -1%

Results for Cc1ccc(-c2nc(CNC(=O)c3ccco3)cs2)cc1 ?
HP1b binding inh: 34%; G9a block: 50µM*; GLS inhibitor: 3%; JMJD2A Tudor: -1%; BAZ2B inh: -16%

What do the screens show for `COCOCCn1cc(CN2CCS(=O)(=O)N(Cc3ccc(-c4ccc(OC)cc4)cc3)C(C(C)C)C2=O)nn1` (centres undefined)?
GLS inhibitor: 8%

What do the screens show for `C=CCc1ccc(OCC(O)CN2CCN(c3ccccc3)CC2)c(OC)c1` (centres undefined)?
HP1b binding inh: 30%; G9a block: 45µM*; GLS inhibitor: 27%; JMJD2A Tudor: inconclusive; BAZ2B inh: inconclusive

What do the screens show for `Cc1ccc(Nc2nc(-c3sc(NC(=O)c4cccc(Cl)c4)nc3C)cs2)cc1`?
G9a block: 25µM*; BAZ2B inh: inconclusive

What do the screens show for `CC(C)Cc1nnc(NC(=O)CN2C(=O)NC3(CC(C)CC(C)(C)C3)C2=O)s1` (centres undefined)?
HP1b binding inh: 24%; G9a block: 45µM*; GLS inhibitor: 3%; JMJD2A Tudor: -11%; BAZ2B inh: 2%

What do the screens show for `O=C(CSc1nnnn1Cc1ccccc1)NC1CCCCC1`?
HP1b binding inh: 38%; G9a block: 50µM*; GLS inhibitor: -3%; JMJD2A Tudor: -1%; BAZ2B inh: -13%

How did O=C(Nc1ccccc1N1CCOCC1)C1CCN(S(=O)(=O)c2ccccc2F)CC1 do in these assays?
HP1b binding inh: -3%; G9a block: 8%[59 µM]; GLS inhibitor: 8%; JMJD2A Tudor: -1%; BAZ2B inh: 7%

What do the screens show for `C/C(=N\NC(=O)c1cccnc1)c1ccc(OC2OCCOC2Oc2ccc(/C(C)=N/NC(=O)c3cccnc3)cc2)cc1` (centres undefined)?
HP1b binding inh: inconclusive; G9a block: 27%; GLS inhibitor: inconclusive; JMJD2A Tudor: 14µM*; BAZ2B inh: -18%

Results for Cc1ccc(S(=O)(=O)N2CCC[C@H]2C(=O)NC2CCCCC2)cc1 ?
HP1b binding inh: 32%; GLS inhibitor: -11%; JMJD2A Tudor: inconclusive

How did O=C(CC1N=C2c3ccccc3N=C(SCc3ccc(Cl)cc3)N2C1=O)NCc1ccco1 (centres undefined) do in these assays?
HP1b binding inh: -12%; G9a block: 50µM*; GLS inhibitor: 2%; JMJD2A Tudor: inconclusive; BAZ2B inh: inconclusive

How did CCOc1ccc(NC(=O)CCc2nc3cccnc3n2-c2ccccc2)cc1 do in these assays?
HP1b binding inh: 31%; G9a block: -26%[59 µM]; GLS inhibitor: -3%; JMJD2A Tudor: -26%; BAZ2B inh: -21%

What do the screens show for `O=C(O)CCS(=O)(=O)c1cccc2cccnc12`?
HP1b binding inh: 2%; G9a block: inconclusive; GLS inhibitor: 1%; JMJD2A Tudor: -1%; BAZ2B inh: -4%

Results for COCCn1c(C)cc(O)c(C(c2ccccc2OC)N2CCN(c3ccccc3)CC2)c1=O (centres undefined) ?
HP1b binding inh: 41%[57 µM]; G9a block: inconclusive; GLS inhibitor: 40%; JMJD2A Tudor: -1%; BAZ2B inh: 11%

How did COc1cccc(S(=O)(=O)N(C)C[C@@H]2Oc3cc(C#CCN(C)C)ccc3S(=O)(=O)N([C@H](C)CO)C[C@@H]2C)c1 do in these assays?
GLS inhibitor: 0%

Results for CCOC(=O)c1[nH]cnc1C(=O)Nc1ccncc1 ?
HP1b binding inh: 1%; G9a block: inconclusive; GLS inhibitor: -2%; JMJD2A Tudor: 28µM*; BAZ2B inh: 50µM*

Results for COc1ccc(N2CCN(CCNC(=O)c3ccc4c(c3)[nH]c(=S)n3c5ccccc5nc43)CC2)cc1 ?
HP1b binding inh: 5%; G9a block: 50µM*; GLS inhibitor: 3%; JMJD2A Tudor: inconclusive; BAZ2B inh: inconclusive

How did CCCCCCC(=O)Cc1cc(OC)c(OC)cc1C=C(C(=O)OCC)C(=O)OCC do in these assays?
G9a block: 40µM*; BAZ2B inh: 3%

Results for Clc1ccc(CO/N=C2\CCCc3nonc32)cc1 ?
HP1b binding inh: 81%; G9a block: 111%; GLS inhibitor: inconclusive; JMJD2A Tudor: 71µM*; BAZ2B inh: 144%

What do the screens show for `CCOC(=O)c1cc2c(=O)n3cccc(C)c3nc2n(Cc2ccco2)c1=NC(=O)c1cccnc1`?
HP1b binding inh: 15%; G9a block: 8%[12.7 µM]; GLS inhibitor: -17%; JMJD2A Tudor: inconclusive; BAZ2B inh: 79µM*

What do the screens show for `CCn1c(C)cs/c1=N\C(=S)Nc1ccccc1C`?
HP1b binding inh: -17%; G9a block: inconclusive; GLS inhibitor: 7%; JMJD2A Tudor: inconclusive; BAZ2B inh: 40µM*

What do the screens show for `O=[N+]([O-])c1ccc(CN2CCN(c3nc4ccccc4s3)CC2)cc1`?
HP1b binding inh: -17%; G9a block: -17%; GLS inhibitor: 11%; JMJD2A Tudor: -5%; BAZ2B inh: inconclusive

Results for COc1cc(/C=N/NC(=O)c2cccc(NC(=O)c3ccccc3C)c2)ccc1O ?
HP1b binding inh: -5%; G9a block: 14%; GLS inhibitor: 4%; JMJD2A Tudor: inconclusive; BAZ2B inh: 0%
